Compound activity from PubChem BioAssay.
An excerpt weighted towards active compounds, which were near 4% of everything screened.
RecA splice inh: Mtb RecA intein splicing inhibitors, primary screen, biochemical, fluorescence, HTS; cell-free RecA intein splicing; inhibition, % (concentration not given with the values); hit rate 0.75% among 290,000; AID 2221, 2009; in the data active = inhibition above about 30%; inconclusive = no clear call, values can overlap the other calls;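 also: 0% = vehicle wells and 100% = reference inhibitor control wells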
Mtb FBA inh: Mtb FBA enzyme inhibitors, primary screen, biochemical, fluorescence, strain H37Rv. purified M. tuberculosis FBA, fluorescence read-out. inhibition, % at 1 µM. hit rate 2.3% among 360,000. AID 588726, 2011; in the data active = inhibition above about 27%;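 also: 0% = vehicle and 100% = reference inhibitor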
Rv3671c inh: Rv3671c serine protease inhibitors, primary screen, biochemical, fluorescence polarization, M. tuberculosis H37Rv. P9WHR9. inhibition, % at 5.96 µM. hit rate 0.048% among 320,000; in the data active = inhibition above about 38%;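 also: extracellular domain of Rv3671c used as enzyme; 0% = enzyme with DMSO and 100% = no enzyme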
Mtb UGM inh: M. tuberculosis UGM enzyme inhibitors, primary screen, biochemical, fluorescence polarization, single point. purified UGM, fluorescence polarization probe displacement. inhibition, % at 10 µM. hit rate 0.06% among 320,000. AID 504406, 2011; in the data active = inhibition above about 10%, passing the limit was not always enough; inconclusive = no clear call, values can overlap the other calls
GDH-TPI inh: GDH-TPI coupling enzyme inhibitors, primary screen, artefact control for M. tuberculosis FBA inhibitor project, biochemical, absorbance, full deck. inhibition, % at 4.8 µM. GDH-TPI coupled enzyme counterscreen, NADH absorbance. hit rate 1.2% among 360,000; in the data active = inhibition above about 30%;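 also: 0% = DMSO wells and 100% = wells lacking the enzyme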
Mtb bLac sens: beta-lactam sensitization of Mtb H37Rv, H37Rv; M. tuberculosis H37Rv growth with meropenem, percent inhibition; inhibition, % at 25 µM; hit rate 0.27% among 330,000; AID 434955, 2010; call rule not given here;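 also: growth measured after seven days incubation then overnight dye step; 0% = bacteria only wells and 100% = bacteria with antibiotic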
* hit, by the source's call.

How did COC(=O)C1=C(SC)N(c2ccc(OC)cc2)C(c2ccccc2)CC1=O (stereo unspecified) do in these assays?
RecA splice inh: -3; Mtb FBA inh: 0; Rv3671c inh: -1; Mtb UGM inh: 3; GDH-TPI inh: 33*; Mtb bLac sens: -5

What do the screens show for `O=c1c2oc3ccccc3c2[nH]c(=S)n1-c1ccc(F)cc1`?
RecA splice inh: 0; Mtb FBA inh: 3; Rv3671c inh: 7; Mtb UGM inh: 0; GDH-TPI inh: 33*; Mtb bLac sens: -4

What do the screens show for `CCOc1ccc(/C=C/c2nc(C#N)c(NCCCOC)o2)cc1`?
RecA splice inh: 0; Mtb FBA inh: 12; Rv3671c inh: 0; Mtb UGM inh: -2; GDH-TPI inh: 20; Mtb bLac sens: 74

What do the screens show for `Cc1ccc(S(=O)(=O)N2CCC(C(=O)NNC(=O)c3ccccc3O)CC2)cc1`?
RecA splice inh: -3; Mtb FBA inh: 19; Rv3671c inh: 14; Mtb UGM inh: 2; GDH-TPI inh: 14; Mtb bLac sens: -1

What do the screens show for `CCN(c1ccc(N=Cc2c(O)n(Cc3ccc(OC)cc3)c(=O)c3ccccc23)cc1)C(C)C`?
Mtb FBA inh: -1; GDH-TPI inh: -2

What do the screens show for `COC(=O)c1ccccc1-c1ccc(/C=N/Nc2nc(N3CCCC3)nc(N3CCCC3)n2)o1`?
RecA splice inh: -3; Mtb FBA inh: 23; Rv3671c inh: -1; Mtb UGM inh: 1; GDH-TPI inh: 61*; Mtb bLac sens: 83

How did Cc1ccc2nc3c(cc(C(=O)NC4CCCC4)c(=N)n3C3CCCCC3)c(=O)n2c1 do in these assays?
RecA splice inh: -396; Mtb FBA inh: 134*; Rv3671c inh: 0; Mtb UGM inh: 4; GDH-TPI inh: 14; Mtb bLac sens: 7

How did Cc1ccc(NC(=O)CN2C(=O)N/C(=C/c3ccc(C)o3)C2=O)cc1 do in these assays?
RecA splice inh: -1; Mtb FBA inh: 4; Rv3671c inh: -4; Mtb UGM inh: 1; GDH-TPI inh: 27; Mtb bLac sens: -2

How did CN(C)c1ccc(-c2ccnc3c2CC(C)(C(=O)Nc2cccc(Oc4ccccc4)c2)O3)cc1 (stereo unspecified) do in these assays?
Mtb FBA inh: 16; GDH-TPI inh: 1

Results for Cc1cc(OC(=O)c2ccco2)c2c3c(c(=O)oc2c1)CCC3 ?
RecA splice inh: 5; Mtb FBA inh: 3; Rv3671c inh: 17; Mtb UGM inh: -1; GDH-TPI inh: 17; Mtb bLac sens: 5

What do the screens show for `COC(=O)C(CCSC)NC(=O)c1cn(-c2ccc(OC)cc2)c(=O)c2ccccc12` (stereo unspecified)?
RecA splice inh: -1; Mtb FBA inh: 1; Rv3671c inh: -2; Mtb UGM inh: -2; GDH-TPI inh: 10; Mtb bLac sens: 97

What do the screens show for `COc1ccc(/C=N/NC(=O)c2cccnc2)c(C(=O)O)c1OC`?
RecA splice inh: -2; Mtb FBA inh: -2; Rv3671c inh: 2; Mtb UGM inh: -2; GDH-TPI inh: 32*; Mtb bLac sens: 2

How did Nc1c(S(=O)(=O)c2cccs2)c2nc3ccccc3nc2n1/N=C/c1cccc(O)c1 do in these assays?
RecA splice inh: -3; Mtb FBA inh: 19; Rv3671c inh: -141; Mtb UGM inh: -2; GDH-TPI inh: 45*; Mtb bLac sens: -4

Results for CCOC(=O)c1nn(-c2ccccc2)c(C#N)c1N ?
RecA splice inh: 1; Mtb FBA inh: active; Rv3671c inh: -28; Mtb UGM inh: 1; GDH-TPI inh: 10; Mtb bLac sens: 7

How did COc1ccc(C(=O)N/N=C/c2c[nH]c3ccccc23)cc1 do in these assays?
RecA splice inh: -1; Mtb FBA inh: -3; Rv3671c inh: -7; Mtb UGM inh: 3; GDH-TPI inh: 24; Mtb bLac sens: 0

Results for Cn1cccc1/C=N/n1c(-c2ccccc2)n[nH]c1=S ?
RecA splice inh: -4; Mtb FBA inh: -4; Rv3671c inh: 1; Mtb UGM inh: 5; GDH-TPI inh: 33*; Mtb bLac sens: -9

What do the screens show for `CC(C)CCNC(=O)C1CCC(=O)N1CCc1ccccc1` (stereo unspecified)?
RecA splice inh: 1; Mtb FBA inh: 8; Rv3671c inh: 0; Mtb UGM inh: 1; GDH-TPI inh: 5; Mtb bLac sens: -9

What do the screens show for `CC(=O)/C(N=Nc1ccc(C(=O)O)cc1[N+](=O)[O-])=C(\C)O`?
RecA splice inh: 3; Mtb FBA inh: -2; Rv3671c inh: 1; Mtb UGM inh: 1; GDH-TPI inh: 69*; Mtb bLac sens: 0

What do the screens show for `Cc1csc2ncc(C(=O)NCc3ccc4c(c3)OCO4)c(=O)n12`?
RecA splice inh: -5; Rv3671c inh: 5; Mtb UGM inh: 2; Mtb bLac sens: -4

How did Cc1ccccc1N/N=C/c1sc(=O)n(Cc2cccc(C(=O)O)c2)c1Cl do in these assays?
RecA splice inh: 10; Mtb FBA inh: -2; Rv3671c inh: -4; Mtb UGM inh: -4; GDH-TPI inh: 39*; Mtb bLac sens: 21

What do the screens show for `COc1ccc(/C=C2\CCOC2=O)cc1`?
RecA splice inh: -4; Mtb FBA inh: 2; Rv3671c inh: -4; Mtb UGM inh: 1; GDH-TPI inh: 16; Mtb bLac sens: 2

How did O=C(COc1ccc2c3c(c(=O)oc2c1)CCCC3)NCc1cccnc1 do in these assays?
RecA splice inh: -1; Mtb FBA inh: 7; Rv3671c inh: 0; Mtb UGM inh: 1; GDH-TPI inh: 0; Mtb bLac sens: 9

How did COc1cc(NC(=O)c2ccco2)c(OC)cc1NC(=O)Nc1ccc(Cl)cc1 do in these assays?
RecA splice inh: -5; Mtb FBA inh: 7; Rv3671c inh: 12; Mtb UGM inh: -2; GDH-TPI inh: 31*; Mtb bLac sens: 9

Results for O=C(c1ccccc1F)N(Cc1cccnc1)Cc1cc2cc3c(cc2[nH]c1=O)OCCO3 ?
RecA splice inh: -5; Mtb FBA inh: 26; Rv3671c inh: 3; Mtb UGM inh: 4; GDH-TPI inh: 9; Mtb bLac sens: -6

What do the screens show for `CCN(CC)C(=O)c1ccc2nc3ccccc3nc2c1`?
RecA splice inh: 0; Mtb FBA inh: -2; Rv3671c inh: 0; Mtb UGM inh: 2; GDH-TPI inh: 11; Mtb bLac sens: 10

What do the screens show for `COc1cc(C(=O)NS(=O)(=O)c2ccccc2C)ccc1Cc1cn(C)c2ccc(NC(=O)OC3CCCC3)cc12`?
RecA splice inh: 38*; Rv3671c inh: -69; Mtb UGM inh: -2; Mtb bLac sens: 4

Results for Cc1ccc(C)c(N2CCN(C(=O)c3cc4ccccn4n3)CC2)c1 ?
RecA splice inh: -9; Mtb FBA inh: 0; Rv3671c inh: 4; Mtb UGM inh: 27*; GDH-TPI inh: 12; Mtb bLac sens: 7

What do the screens show for `CCOC(=O)c1cc2c(=O)n3cccc(C)c3nc2n(CCOC)c1=NC(C)=O`?
Mtb FBA inh: active; Rv3671c inh: 14; Mtb UGM inh: -2; GDH-TPI inh: 1; Mtb bLac sens: -3
